DT40 TDP1 CPT = growth inhibition of DT40 Tdp1-/-;hTDP1 cells with camptothecin (screen for TDP1 inhibitors); hit rate 12% among 420,000; Potency, µM (highest dose often 46.2 µM), for inactives: top-dose activity change, negative = growth inhibition, actives largely listed as inhibitors; AID 686979; chicken DT40 Tdp1-/-;hTDP1 cells + 20 nM CPT, ATP luminescence, 48 h; also: potency is read from the fitted curve at half-maximal effect; nearly all actives have a fitted effect of over 55% in size
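Cell growth measured by CellTiter-Glo luminescence after a minimum 48 h, 37 C compound exposure with 20 nM CPT in Tdp1-knockout DT40 cells stably expressing hTDP1, seeded 400/well; qHTS titration format.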
DT40 TDP1 no CPT = qHTS for Inhibitors of human tyrosyl-DNA phosphodiesterase 1 (TDP1): qHTS in cells in absence of CPT. DT40 Tdp1-/- hTDP1 cells, no CPT, ATP luminescence, 48 h. Potency, µM (highest dose often 46.2 µM), for the others: top-dose activity change, negative = growth inhibition, hits mostly inhibitors. hit rate 15% among 420,000. AID 686978, 2013; also: potency is read from the fitted curve at half-maximal effect; nearly all actives have a fitted effect of over 55% in size
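Compound effects on proliferation are scored in DT40 Tdp1-/-;hTDP1 cells in the absence of CPT. ATP levels (CellTiter-Glo luminescence) are recorded after a ≥48 hr, 37 °C incubation.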
Six1-Eya2 blk = Six1/Eya2 interaction inhibition; Q15475+O00167; AlphaScreen GST-Six1/His-Eya2 binding, biochemical; hits give low values; activity change, % (concentration not given with the values); hit rate 0.56% among 360,000; AID 651725; in the data active = activity change below about -65%; inconclusive = mostly about -30% to -63%
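AlphaScreen luminescence read after one hour at 37 °C in darkness. Pin-transferred compounds met GST-Six1 and His-Eya2 protein (5X stock 250 nM/500 nM) plus glutathione donor and Ni-chelate acceptor beads (5X, 50 ug/mL).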
TDP1 block = blocks human tyrosyl-DNA phosphodiesterase 1. Potency, µM (highest dose often 130 µM), inactives show top-dose activity change, negative = inhibition, usual class: inhibitors. AID 485290. recombinant TDP1, AlphaScreen DNA substrate cleavage. hit rate 0.28% among 350,000. Q9NUW8; also: potency is read from the fitted curve at half-maximal effect; nearly all actives have a fitted effect of over 40% in size
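Enzyme-compound mixtures sat 15 min at room temperature, followed by a 5 min reaction with 15 nM final substrate and 10 min with AlphaScreen beads. Recombinant human Tdp1 was used at 1 nM final.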
IL-1B inflam inh = blocks inflammasome-driven IL-1 beta release; hit rate 4.7% among 360,000; AID 743279; activity change, % at 57.5 µM; THP-1 LPS/ATP IL-1B secretion, AlphaLISA, 16 h; hits give low values; in the data active = activity change below about -50%; inconclusive = mostly about -30% to -49%
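THP-1 cells pretreated 1 hr with compounds (up to 57.5 uM final), then stimulated with LPS (250 ng/mL final) plus ATP (1.25 mM final); secreted IL-1B measured by AlphaLISA after 16 hr, decreased signal indicating inhibition.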
CtBP-E1A inh = blocks the CtBP interaction with E1A | hit rate 0.49% among 340,000 | AID 651724 | AlphaScreen GST-E1A/His-CtBP binding, 1536-well; hits give low values | activity change, % (concentration not given with the values); in the data active = activity change below about -65%; inconclusive = mostly about -30% to -63%
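Steps: dispense buffer (Tris pH 8.0, NaCl 300 mM, TCEP 1 mM, BSA, Tween 20); add 5X protein mix (GST-E1A, His-CtBP, 125 nM each); pin 23 nL compound; 2 h at 37 °C, dark; add 5X beads (50 ug/mL); 1 h; read.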
An asterisk follows results filed as active; ? = inconclusive; . = not tested or not shown; [ ] = remark or other dose. The list is not random: actives were taken first. Their share in the collection is about 18%. Unless noted, calls follow the shape of the dose curve; as a rule, active = well fitted curve in the direction sought with a large enough effect; inconclusive = small, poorly fitted or top-dose-only effect, or another doubt; inactive = no such curve, though single readings can be large; an effect the other way counts as inactive or inconclusive. % is scaled to controls: 0 for no effect and ±100 for the full control effect.

SMILES | DT40 TDP1 CPT | DT40 TDP1 no CPT | Six1-Eya2 blk | TDP1 block | IL-1B inflam inh | CtBP-E1A inh
COc1ccccc1/C=C/C(=O)NC(=S)NC(C)C | ? | 16µM* | -6 | 3% | -8 | -2
CCOC(=O)CC(=O)CSc1nc(CC)c(C)cc1C#N | ? | 13µM* | 3 | 71µM* | -6 | 2
CCOc1ccc(N(C(=O)Cn2nnc3ccccc32)C(C(=O)NCc2ccccc2)c2ccc(OC)cc2)cc1 (stereo not drawn) | -28% | -21% | . | 4% | . | .
CCN(CC)C(=O)[C@H]1CC(CC(=O)NC(C)(C)C)C(=O)N2CCc3c([nH]c4ccc(OC)cc34)[C@]12C (stereo partly drawn) | 20% | 4% | 4 | 1%[56.1 µM] | 24 | -10
CC(OC(=O)c1n[nH]c2ccccc12)C(=O)Nc1ccccc1[N+](=O)[O-] (stereo not drawn) | ? | 15µM* | -4 | 0%[56.1 µM] | 6 | -13
CCc1cc2c(=O)c(-c3ccc(F)cc3)c(C)oc2cc1OCC(=O)O | 20% | 2% | 0 | 4% | 8 | .
CCOC(=O)C1=C(C)NC(SCC(N)=O)=C(C#N)C1c1ccncc1 (stereo not drawn) | -14% | -2% | 29 | 6% | 0 | 0
CC(C)NC(=O)CCNS(=O)(=O)c1ccc(Br)cc1 | -25% | -2% | 29 | 0% | 21 | 43
NC(=O)c1oc2ccccc2c1NC(=O)c1ccc([N+](=O)[O-])o1 | 0.73µM* | 0.58µM* | -22 | 7%[0.0935 µM] | -91* | -16
CCCCCCN(C(=O)CCCN1C(=O)NC(c2ccc([N+](=O)[O-])cc2)C(C(=O)OCc2ccccc2)=C1C)C(C)C(=O)NCCCC (stereo not drawn) | 12µM* | 9.2µM* | -12 | 1%[56.1 µM] | -63* | -11
O=[N+]([O-])c1ccc(NCc2ccccn2)nc1 | -21% | -16% | -2 | 4% | 40 | 10
COCCNC(=O)Cn1ccc2cc(S(=O)(=O)N3CCCCCC3)ccc21 | 10% | -27% | 5 | 0% | 2 | .
COc1ccc(C(=O)NCc2nc(-c3cccc(NC(=O)c4ccc(C)s4)c3)oc2C)cc1 | 0%[9.04 µM] | 15µM* | . | . | . | .
COc1ccc(-n2cc(CN(C)C(C)c3ccncn3)c(-c3cccc(F)c3)n2)cc1 (stereo not drawn) | ? | ? | -8 | 0% | -51* | 3
CCC(NC(=O)Nc1ccc(OC)c(OC)c1)c1c(-n2cccc2)sc2c1CCN(C)C2 (stereo not drawn) | ? | ? | . | 11% | . | .
O=C(Nc1ccc(Cl)cc1Cl)c1cccc(N2C(=O)C=CC2=O)c1 | 1µM* | 0.58µM* | 6 | 0% | 0 | -25
CCc1nn2c(=O)cc(COC(=O)c3ccc(NC(=O)COc4ccc(C)cc4)cc3)nc2s1 | ? | 16µM* | . | -1% | . | .
COc1cc(C(=O)NCC(=O)N/N=C(/C)c2ccc3c(c2)CCCC3)cc(OC)c1OC | -4% | ? | 1 | 4% | -7 | -1
O=C(Nc1nc2ccc(S(=O)(=O)N3CCCC3)cc2s1)c1ccc(F)cc1 | ? | ? | . | 3% | . | .
C#CCOCCOCCOCCNc1nc(N2CCN(C(=O)CCCCCCCCCCNC(=O)[C@@H](CCC(=O)O)n3cc(CCCCCN)nn3)CC2)nc(N2CCN(C(=O)CCCCCCCCCCNC(=O)[C@H](CO)n3cc(CCCCCN)nn3)CC2)n1 | 5% | 3% | -4 | 7% | ? | -1
CCCCn1c(-c2cccnc2)nc2cc3[nH]c(=O)c(C(C)C)nc3cc21 | 18µM* | 15µM* | -11 | . | 4 | -5
O=C(/C=C/c1ccccc1Cl)N1CCC(c2nc3ccccc3o2)CC1 | ? | 21µM* | . | -1% | . | .
COc1ccc(C2=C(N3CCN(c4cccc(C)c4)C(C)C3)c3ccccc3C2=O)cc1 (stereo not drawn) | 21µM* | 26µM* | . | 12% | . | .
CC(C)OC(=O)/C=C1\C[C@@H](c2ccccc2C(F)(F)F)O[C@@H](c2ccccc2C(F)(F)F)O1 | ? | 21µM* | -10 | . | 29 | 9
